# About 83,000 compounds went through this panel and 20% of them were active in at least one assay; those are over-represented in the sample as a whole.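 Plates (96-well) were seeded with cells, treated with compound at one concentration, and incubated for 48 hours before percent growth was determined.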 Values without a mark were called inactive. Activity calls are given as the source filed them. The calls were made as follows: active = growth percent below 10; inactive = the rest.
# Columns and labels:
# Assay in all cases: NCI-60 one-dose screen, 48 h (100 = growth as untreated, 0 = no growth, -100 = all killed)
# Conditions in all cases: 10 µM unless noted
# HCT-15 colon = system: HCT-15 colon
# HT29 colon = system: HT29 colon
# SNB-75 CNS = system: SNB-75 CNS
# SNB-19 CNS = system: SNB-19 CNS
# U251 CNS = system: U251 CNS
# PC-3 prostate = system: PC-3 prostate
# SK-MEL-5 melanoma = system: SK-MEL-5 melanoma
# UACC-62 melanoma = system: UACC-62 melanoma
# LOX IMVI melanoma = system: LOX IMVI melanoma
# SK-MEL-28 melanoma = system: SK-MEL-28 melanoma
# SK-MEL-2 melanoma = system: SK-MEL-2 melanoma
# EKVX NSCLC = system: EKVX NSCLC
# SN12C renal = system: SN12C renal
# TK-10 renal = system: TK-10 renal
# ACHN renal = system: ACHN renal
# CAKI-1 renal = system: CAKI-1 renal
# CCRF-CEM leukemia = system: CCRF-CEM leukemia
# MOLT-4 leukemia = system: MOLT-4 leukemia
# UO-31 renal = system: UO-31 renal
# A498 renal = system: A498 renal
SMILES,growth (HCT-15 colon),growth (HT29 colon),growth (SNB-75 CNS),growth (SNB-19 CNS),growth (U251 CNS),growth (PC-3 prostate),growth (SK-MEL-5 melanoma),growth (UACC-62 melanoma),growth (LOX IMVI melanoma),growth (SK-MEL-28 melanoma),growth (SK-MEL-2 melanoma),growth (EKVX NSCLC) [%],growth (SN12C renal),growth (TK-10 renal),growth (ACHN renal),growth (CAKI-1 renal),growth (CCRF-CEM leukemia),growth (MOLT-4 leukemia),growth (UO-31 renal),growth (A498 renal)
COC(=O)[C@@]12CC[C@@H](C)[C@]3(C[C@@H](c4ccoc4)OC3=O)[C@H]1CC[C@@H]1O[C@@]12C,101%,107%,86%,102%,105%,95.2%,98.9%,95.1%,99.3%,103%,96.9%,94.8,98.8%,103%,105%,94.4%,107%,110%,–,–
CCCCOC(=O)C1OC(Oc2ccc3c(C)cc(=O)oc3c2)[C@@H](OC(C)=O)C(OC(C)=O)C1OC(C)=O (some centres not stated),99.2%,104%,86.3%,99.1%,100%,104%,101%,97%,94.5%,108%,103%,89.5,–,99.2%,101%,94.1%,94.1%,107%,87.1%,–
COc1ccc(/C=C/C(=O)N2CCC(O)CC2)cc1OC1CCCC1,102%,102%,90.2%,95.7%,93%,96.5%,99.3%,97.9%,95.3%,115%,107%,–,95%,102%,102%,93.1%,119%,97.6%,87.8%,–
O=C1CC(c2ccsc2)c2snc(-c3ccc(Cl)cc3)c2N1 (configuration not stated),21.9%,3.6% (active),-6.98% (active),64.4%,27.7%,24%,18.1%,30.8%,51.8%,45.4%,27.3%,–,54%,53.8%,53%,26.6%,16.3%,14.5%,48.4%,–
C[C@]1(CO)C[C@@H](O)C[C@]2(C)[C@@H]1CC[C@@]13C[C@@H]4[C@@H](C[C@H]12)[C@]4(C)C3,103%,105%,88.9%,95.7%,104%,99%,99%,94.1%,107%,103%,102%,–,99.1%,103%,97.7%,89.5%,116%,108%,83.9%,–
Cc1cc(=O)oc2c1ccc1oc(C(=O)c3ccccc3)c(C)c12,64%,51.8%,103%,103%,83.9%,86.4%,84.3%,80.8%,80.5%,105%,104%,–,71%,113%,76.9%,77.1%,69.1%,76.8%,100%,82.8%
COc1ccc(Sc2ccc3[nH]c(=O)nc(N)c3c2)cc1,103%,106%,91.3%,94.1%,94.3%,96.9%,103%,105%,99.7%,104%,104%,95.5,–,105%,107%,106%,95.3%,97.7%,99.2%,98.6%
Clc1cccc(Cl)c1Nc1ccc2nnc(-c3ccncc3)n2n1,90.9%,106%,99.4%,101%,103%,101%,100%,106%,93.2%,105%,104%,–,95.9%,102%,105%,89.2%,80.7%,96.1%,96.1%,90.5%
Cc1oc2c(c1C(=O)N1CC[C@@H](N)C1)C(=O)c1c(c(O)c3ccccc3c1O)C2=O,20.7%,11.3%,31.8%,40%,23.8%,10.9%,42.7%,55.2%,24.9%,62.9%,77.4%,–,22%,57%,14.8%,28.1%,-3.65% (active),0.576% (active),4.23% (active),61.5%
COc1ccc(Cn2c(Br)c3c(c2-c2cc(OC)c(OC)c(OC)c2)CCc2sc(N)nc2-3)cc1,18.8%,-12.4% (active),-0.745% (active),55.4%,21.8%,28.8%,10.1%,25.5%,33.5%,33.9%,50.3%,–,31.9%,46.2%,42.1%,44.7%,–,8.47% (active),35.2%,-15.8% (active)
NS(=O)(=O)c1ccc(C(=O)N/N=C(\CS(=O)(=O)c2ccccc2)c2cc3cc(Br)ccc3o2)cc1,99.5%,97.4%,56.1%,69.9%,96.1%,94.4%,85.6%,82%,94.7%,98.4%,100%,103,89%,107%,99.3%,89.9%,118%,137%,–,–
Nc1nc(-c2ccnc(Cl)c2)nn1-c1nc2ccccc2s1,101%,112%,103%,98.9%,107%,102%,106%,97%,102%,104%,108%,96.5,101%,–,96.9%,95%,101%,119%,–,96.2%
O=S(=O)(Nc1ncccn1)c1ccc(Nc2ccc3nnc(-c4ccncc4)n3n2)cc1,99.3%,116%,86.9%,99.7%,102%,102%,100%,99.1%,95.1%,99.1%,125%,–,93.9%,115%,98.6%,99.6%,94.3%,109%,81%,87.5%
CN([N-]C(=O)CC(=O)[N-]N(C)C(=S)c1ccccc1)C(=S)c1ccccc1.[Cu+2],2.52% (active),-77.8% (active),-96.8% (active),-96.1% (active),-99% (active),-53% (active),-94.6% (active),-92.4% (active),-93.1% (active),-94.7% (active),-90.2% (active),–,-97.9% (active),-99.1% (active),-50.6% (active),-94.7% (active),-19.7% (active),-36.2% (active),-97.5% (active),-93.9% (active)
O=C1NC(=S)S/C1=C\c1cccc([N+](=O)[O-])c1,93.3%,109%,83.8%,98%,92.7%,88.1%,89.9%,70%,88.9%,112%,103%,90.4,–,107%,89.2%,87.5%,78.2%,85.5%,65.1%,96.1%
